# According to article PMC11995724, “Antibiotic target discovery by integrated phenotypic and activity-based profiling of electrophilic fragments” (Cell chemical biology, 2025):
# Hit rate of the full screen: of about 3,200 compounds, about 110 (3.4%) showed an effect of 50% or more. The list comes from a sample in which strong results are over-represented; it also holds similar structures and randomly drawn compounds.
# Test system: T1, V. cholerae SAD30
# T1 construct: SAD30
# Parameters: species or system S. aureus MSSA476 (TSB) or V. cholerae SAD30 (LB); 384-well bacterial growth screen at 25 uM, OD600 relative to DMSO control
# Conditions: relative growth, OD600, LB; 25 µM; inhibitor
row,Compound,% of control remaining
1,"N#CC(=Cc1ccc([N+](=O)[O-])cc1)C(=O)Nc1ccc(Cl)cc1 [8-O11, N-(4-chlorophenyl)-2-cyano-3-(4-nitrophenyl)prop-2-enamide]",68.7288%
2,"C=CC(=O)N(CCC(N)=O)C1CCOc2ccccc21 (stereo not drawn) [3-F13, N-(2-carbamoylethyl)-N-(3,4-dihydro-2H-1-benzopyran-4-yl)prop-2-enamide]",92.0897%
3,"CC(Cl)C(=O)Nc1cc(C(F)(F)F)ccc1Cl (stereo not drawn) [4-N15, 2-chloro-N-[2-chloro-5-(trifluoromethyl)phenyl]propanamide]",99.8922%
4,"O=CN1CCc2cc(C(=O)CCl)ccc21 [10-K20, 5-(2-chloroacetyl)-2,3-dihydro-1H-indole-1-carbaldehyde]",27.1186%
5,"C[C@@H](NC(=O)CCl)c1ccccc1 [6-O20, 2-chloro-N-[(1R)-1-phenylethyl]acetamide]",94.0373%
6,"C=CC(=O)NCc1nc2ccccc2n1C1CC1 [2-N03, N-[(1-cyclopropyl-1H-1,3-benzodiazol-2-yl)methyl]prop-2-enamide]",105.172%
7,"COc1cc([N+](=O)[O-])ccc1NC(=O)C(C)Cl (stereo not drawn) [4-K12, 2-chloro-N-(2-methoxy-4-nitrophenyl)propanamide]",93.5087%
8,"CCN(c1ccc(C(=O)CCl)cc1)S(C)(=O)=O [10-F04, N-[4-(2-chloroacetyl)phenyl]-N-ethylmethanesulfonamide]",100.994%
9,"COCC(C)n1c(C)cc(C=C(C#N)C(=O)NS(C)(=O)=O)c1C (stereo not drawn) [8-B04, 2-cyano-N-methanesulfonyl-3-[1-(1-methoxypropan-2-yl)-2,5-dimethyl-1H-pyrrol-3-yl]prop-2-enamide]",81.6451%
10,"O=C(CCl)NCCc1cccc2c1Oc1ccccc1O2 [7-J18, 2-chloro-N-[2-(oxanthren-1-yl)ethyl]acetamide]",77.317%
11,"COC(=O)c1cccc(C(=O)CCl)c1 [10-I11, methyl 3-(2-chloroacetyl)benzoate]",32.4177%
12,"C=CC(=O)NC(c1ccc(C)cc1)C(C)S(C)(=O)=O (stereo not drawn) [2-A10, N-[2-methanesulfonyl-1-(4-methylphenyl)propyl]prop-2-enamide]",94.3646%
13,"CCCCNC(=O)C(C#N)=Cc1ccc2c(c1)OCCO2 [9-G11, N-butyl-2-cyano-3-(2,3-dihydro-1,4-benzodioxin-6-yl)prop-2-enamide]",85.724%
14,"O=C(CCl)NCCc1ccc(Cl)cc1Cl [6-M16, 2-chloro-N-[2-(2,4-dichlorophenyl)ethyl]acetamide]",96.0091%
15,"N#CC(=Cc1cccc(O)c1)C(=O)Nc1ccc(N2CCOCC2)cc1 [8-I14, 2-cyano-3-(3-hydroxyphenyl)-N-[4-(morpholin-4-yl)phenyl]prop-2-enamide]",71.0401%
16,"COc1cccc(N2C(=O)C=CC2=O)c1 [10-K03, 1-(3-methoxyphenyl)-2,5-dihydro-1H-pyrrole-2,5-dione]",23.8457%
17,"CC(C)NC(=O)C(C#N)=Cc1cccs1 [8-H15, 2-cyano-N-(propan-2-yl)-3-(thiophen-2-yl)prop-2-enamide]",71.0401%
18,"CC(Cl)C(=O)NCC1CN(c2nncs2)CCO1 (stereo not drawn) [7-O03, 2-chloro-N-{[4-(1,3,4-thiadiazol-2-yl)morpholin-2-yl]methyl}propanamide]",90.798%
19,"Cc1ccc(-n2c(C)cc(C(=O)CCl)c2C)cc1F [10-C06, 2-chloro-1-[1-(3-fluoro-4-methylphenyl)-2,5-dimethyl-1H-pyrrol-3-yl]ethan-1-one]",94.9153%
20,"C=CC(=O)N1CCC(C(=O)N(C)Cc2ccon2)CC1 [2-I14, N-methyl-N-[(1,2-oxazol-3-yl)methyl]-1-(prop-2-enoyl)piperidine-4-carboxamide]",86.7992%
21,"COc1ccc(Cl)cc1NC(=O)C(C)Cl (stereo not drawn) [6-G16, 2-chloro-N-(5-chloro-2-methoxyphenyl)propanamide]",89.3355%
22,"CCOC=C(C#N)C(=O)N1CCN(S(=O)(=O)c2cc[nH]n2)CC1 [9-D06, 3-ethoxy-2-[4-(1H-pyrazole-3-sulfonyl)piperazine-1-carbonyl]prop-2-enenitrile]",86.1319%
23,"Cc1cc(C(=O)CCl)c(C)n1-c1ccc(OC(F)(F)F)cc1 [10-G04, 2-chloro-1-{2,5-dimethyl-1-[4-(trifluoromethoxy)phenyl]-1H-pyrrol-3-yl}ethan-1-one]",98.344%
24,"CS(=O)(=O)c1ccc(CNC(=O)CCl)cc1 [6-O12, 2-chloro-N-[(4-methanesulfonylphenyl)methyl]acetamide]",95.2507%

row,Compound,% of control remaining
1,"N#Cc1ccc2c(c1)CCN2C(=O)CCl [5-N09, 1-(2-chloroacetyl)-2,3-dihydro-1H-indole-5-carbonitrile]",93.4748%
2,"C=CC(=O)N1Cc2ccccc2C[C@@H]1C(=O)NC1CC1 [2-G06, (3R)-N-cyclopropyl-2-(prop-2-enoyl)-1,2,3,4-tetrahydroisoquinoline-3-carboxamide]",95.7541%
3,"O=C(CCl)Cc1cccc(F)c1F [10-K17, 1-chloro-3-(2,3-difluorophenyl)propan-2-one]",0.1559%
4,"CCOC(=O)c1c(NC(=O)CCl)sc(C)c1C [4-O15, ethyl 2-(2-chloroacetamido)-4,5-dimethylthiophene-3-carboxylate]",102.998%
5,"N#CC(=Cc1ccccc1Cl)C(=O)Nc1cccc2ncccc12 [8-C15, 3-(2-chlorophenyl)-2-cyano-N-(quinolin-5-yl)prop-2-enamide]",75.9347%
6,"O=C(CCl)Nc1ccc(F)c(F)c1F [4-M05, 2-chloro-N-(2,3,4-trifluorophenyl)acetamide]",104.033%
7,"Cc1ccc([N+](=O)[O-])cc1N1C(=O)C=CC1=O [10-O14, 1-(2-methyl-5-nitrophenyl)-2,5-dihydro-1H-pyrrole-2,5-dione]",26.6511%
8,"N#CC(=Cc1cnc(-c2ccccc2)nc1)C(=O)NCc1ccco1 [9-M14, 2-cyano-N-[(furan-2-yl)methyl]-3-(2-phenylpyrimidin-5-yl)prop-2-enamide]",95.2413%
9,"CCn1cc(NC(=O)CCl)cn1.Cl [6-I15, 2-chloro-N-(1-ethyl-1H-pyrazol-4-yl)acetamide hydrochloride]",98.4359%
10,"CCc1ccc(NC(=O)C(C)Cl)cc1 (stereo not drawn) [4-L15, 2-chloro-N-(4-ethylphenyl)propanamide]",96.9592%
11,"CC(NC(=O)CCl)C(=O)N1CCS(=O)(=O)CC1 (stereo not drawn) [5-K14, 2-chloro-N-[1-(1,1-dioxo-1lambda6-thiomorpholin-4-yl)-1-oxopropan-2-yl]acetamide]",88.7675%
12,"CN1C(=O)Cc2cc(C(=O)CCl)ccc21 [10-G07, 5-(2-chloroacetyl)-1-methyl-2,3-dihydro-1H-indol-2-one]",54.3931%
13,"O=C(CCl)N(Cc1ccccc1)Cc1ccc(F)cc1 [5-I06, N-benzyl-2-chloro-N-[(4-fluorophenyl)methyl]acetamide]",81.2021%
14,"CC(C)CC(=O)Nc1ccc(C(=O)CCl)cc1 [10-N06, N-[4-(2-chloroacetyl)phenyl]-3-methylbutanamide]",76.8362%
15,"Cc1cccc(NC(=O)NC(=O)CCl)c1C [4-D21, 3-(2-chloroacetyl)-1-(2,3-dimethylphenyl)urea]",104.033%
16,"C=CC(=O)N1CCOCC1c1cc(F)cc(F)c1 (stereo not drawn) [2-O16, 1-[3-(3,5-difluorophenyl)morpholin-4-yl]prop-2-en-1-one]",92.203%
17,"O=C(CCl)c1ccc(Oc2ccccc2)cc1 [10-G20, 2-chloro-1-(4-phenoxyphenyl)ethan-1-one]",25.2484%
18,"CC(C)NC(=O)C(C#N)=Cc1ccccc1 [8-L05, 2-cyano-3-phenyl-N-(propan-2-yl)prop-2-enamide]",76.8865%
19,"CC(CO)(Cc1ccc(F)cc1)NC(=O)CCl (stereo not drawn) [7-F06, 2-chloro-N-{2-[(4-fluorophenyl)methyl]-1-hydroxypropan-2-yl}acetamide]",78.5065%
20,"CCn1nc(C)c(CN(C)C(=O)CCl)c1C [5-A10, 2-chloro-N-[(1-ethyl-3,5-dimethyl-1H-pyrazol-4-yl)methyl]-N-methylacetamide]",104.907%
21,"O=C(CCl)c1cc(Cl)sc1Cl [10-D16, 2-chloro-1-(2,5-dichlorothiophen-3-yl)ethan-1-one]",21.5079%
22,"O=S(=O)(CC=C(Cl)Cl)N1CCSSCC1 [10-P19, 5-(3,3-dichloroprop-2-ene-1-sulfonyl)-1,2,5-dithiazepane]",92.5774%
23,"CC(Cl)C(=O)N1Cc2ccccc2OCC1C (stereo not drawn) [7-F11, 2-chloro-1-(3-methyl-2,3,4,5-tetrahydro-1,4-benzoxazepin-4-yl)propan-1-one]",75.731%
24,"C=CC(=O)NCc1ccno1 [1-O07, N-[(1,2-oxazol-5-yl)methyl]prop-2-enamide]",86.846%
